In all, about 300,000 compounds went through this assay and about 37,000 (12%) were called active. Only a selection was taken, and actives are over-represented in it overall. A number with no mark means an inactive call. Rule as the data show it: active = max response mostly above about 13% (no sharp cut-off); inactive = mostly below about 14%.
assay: Cycloheximide Counterscreen for Small Molecule Inhibitors of Shiga Toxin; conditions: cell reporter, cycloheximide protein synthesis inhibition counterscreen; stronger effect = higher value; also: read at 38.3 µM for the half of the compounds with a filed dose; 0% is about no effect

| Structure (SMILES) | max response |
| --- | --- |
| CCC1SC2=NCCN2C1(O)c1ccc(Cl)cc1 (stereo not given) | -0.782% |
| Cn1c(=O)c2c(-c3cccc(Br)c3)c(C#N)c(N)nc2n(C)c1=O | 1.41% |
| COc1ccccc1CNS(=O)(=O)c1ccc2c(c1)NC(=O)CS2 | 30.5% |
| COc1ccc(NC(=O)CSc2nncc(=O)n2N)cc1OC | -3.35% |
| CC(=O)Nc1ccn(Cc2c(F)cccc2Cl)n1 | 18.4% (active) |
| C/C(=N\NC(N)=S)c1cccnc1 | -2.63% |
| COC(=O)c1c(NC(=O)COc2ccc(Cl)cc2Cl)sc2c1CC(C)(C)NC2(C)C | 0.749% |
| COCCn1c(SCC(=O)Nc2cc(Cl)ccc2OC)nc2c(c1=O)SC(C)C2 (stereo not given) | -1.62% |
| COc1ccc(S(=O)(=O)N2CCC(C(=O)NCc3ccco3)CC2)cc1C | -1.76% |
| CC(C)(C)C1CCC(C(=O)Nc2cccnc2)CC1 (stereo not given) | -2.39% |
| CN(CCC1CCOCC1)Cc1cn[nH]c1-c1ccc(-c2ccccc2)cc1 | 19% (active) |
| Cc1c([N+](=O)[O-])c(N)nn1C | -1.77% |
| N/C(=N\OC(=O)CCC1CCCCC1)c1ccccn1 | 38.6% (active) |
| C=CCc1cccc2cc(C(=O)OCC)c(=O)oc12 | -2.44% |
| COc1cccc(NC(=O)N2CCC(NC(=O)C(Cc3cccc(C)c3)NC(C)=O)CC2)c1 (stereo not given) | -0.694% |
| O=S(=O)(NCc1ccco1)c1cnc(Cl)c(Cl)c1 | -2.82% |
| CSc1ccc(/C=N\NC(=O)CC(=O)NC(C)C)cc1 | 1.43% |
| COc1cccc(CNC(=O)CCCC(=O)Nc2cccc([N+](=O)[O-])c2)c1 | -3.22% |
| COc1ccc(Cc2nc3ccc(C(=O)N4CCC(N(C)C)C4)cc3o2)cc1 (stereo not given) | 7.38% |
| CC(CCc1ccccc1)NC(=O)c1ccc(Br)o1 (stereo not given) | 5.6% |
| CC(=O)N1c2ccc(S(=O)(=O)N3CCC(C(=O)NC4CCCCC4C)CC3)cc2CC1C (stereo not given) | 4.46% |
| COc1cc(OC)c(C(=O)NC2CC(C)(C)NC(C)(C)C2)cc1OC | -1.33% |
| Cc1ccc(OCC(=O)Nc2ccccc2C(=O)NC2CC2)cc1C | -1.62% |
| Cc1c(Br)c([N+](=O)[O-])nn1CC(=O)N1CCN(Cc2ccccc2)CC1 | 14.4% (active) |

| Structure (SMILES) | max response |
| --- | --- |
| Cc1ccc(-n2c(SCC(=O)N/N=C/C=C/c3ccccc3[N+](=O)[O-])nc3ccccc3c2=O)cc1 | -7.24% |
| CCOC(=O)CSc1nc(C)c(Oc2ccc(Cl)cc2Cl)c(=O)[nH]1 | -0.833% |
| O=C(NCCc1csc(-c2ccccc2)n1)c1ccccc1F | 17.6% (active) |
| O=C(Cc1ccc(F)cc1)NC1CCCC1 | 5.3% |
| CCCc1cc(C(=O)Nc2ccc(C(=O)OC)cc2)cs1 | 18.2% (active) |
| CCC(=O)Nc1cccc(C2=NOC3(C2)C[C@@H](C(N)=O)N(C(=O)c2cc([N+](=O)[O-])cc([N+](=O)[O-])c2C)C3)c1 (stereo not given in full) | 3.34% |
| NS(=O)(=O)c1ccc(CCNC(=O)CNC(=O)Cc2ccccc2)cc1 | 4.6% |
| CCc1ccc(CNC(=O)C2CCN(c3nnc(C)c4c(C)n(-c5ccc(C)cc5)nc34)CC2)cc1 | -4.27% |
| CC(C)NC(=O)CSc1ccccc1C(=O)NCc1ccc2c(c1)OCO2 | 3.57% |
| Cc1ccc2nc(-c3ccc(SCC(=O)Nc4cc(C)on4)nc3)[nH]c2c1 | 40.1% (active) |
| CCc1ccc(NC(=O)Cn2ncn3c(cc4ccccc43)c2=O)cc1 | -4.36% |
| O=C(CNC(=O)c1cccnc1)N/N=C/c1cc(Br)c(O)c(Br)c1 | -1.81% |
| Cc1ccc(NC(=O)c2ccc(S(=O)(=O)NCC3CCCO3)cc2)cc1C (stereo not given) | 9.52% |
| COc1ccc(S(=O)(=O)NCCc2cc3ccc(C)c(C)c3[nH]c2=O)cc1 | -6.24% |
| COC(=O)[C@H](Cc1ccccc1)NC(=O)[C@@H]1C[C@H]1[C@@H](NC(=O)OCc1ccccc1)c1ccccc1 | -3.05% |
| COc1ccccc1CNC(=O)c1ccc(SC)cc1OC | 8.03% |
| CCc1ccccc1NC(=O)c1ccc2snnc2c1 | -0.462% |
| COc1cccc(CNC(=O)Cc2csc(Nc3nc(=S)[nH]c4ccccc34)n2)c1 | 10.3% |
| CC[C@H](C)[C@H](NC(=O)[C@H](Cc1cnc[nH]1)NC(=O)[C@@H](N)CCC(=O)O)C(=O)N1CCC[C@H]1C(=O)N[C@@H](C)C(=O)O | -2.98% |
| COc1ccc(C(=O)NNC(=S)NC(=O)c2ccccc2[N+](=O)[O-])cc1 | 2.1% |
| C/C(=N\NS(=O)(=O)c1ccccc1)c1c(O)cc(C)oc1=O | 3.15% |
| CCOC(=O)c1c(NC(=O)C2CC=CCC2C(=O)O)sc(C)c1CC (stereo not given) | -3.33% |
| Cc1cc(NC(=O)CCC(=O)N(CC(=O)NCC2CCCO2)c2ccccc2)no1 (stereo not given) | -1.66% |
| CCOC(=O)CN(C(=O)COc1nc(C)cc(C)c1C#N)c1ccc(Cl)cc1 | 1.33% |

| Structure (SMILES) | max response |
| --- | --- |
| Brc1ccc(C2=NCCC(c3ccccc3)O2)cc1 (stereo not given) | 6.52% |
| CCCCc1nc(SCC(=O)Nc2nnc(C(C)C)s2)n[nH]1 | 26.4% |
| Cc1nc2ccc(C(=O)N3CCSCC3)cc2s1 | 11.3% (active) |
| CCOc1ccc(C(=O)Nc2cccc(-c3ccc4nncn4n3)c2)cc1 | -0.39% |
| Cc1cc(C)cc(N(CCC#N)C(=O)CN2C(=O)NC3(CCCC3)C2=O)c1 | 1.6% |
| Cc1oc2cc3oc(=O)ccc3cc2c1C | 25.5% (active) |
| Cc1cc(C)n(CCNS(=O)(=O)c2ccc(Cl)cc2)n1 | -1.13% |
| Cc1nc2c(C(=O)NCc3cccs3)cnn2c(C)c1Cc1ccc(F)cc1 | 0.665% |
| COc1ccc(-c2csc3nc(-c4ccccc4F)oc(=O)c23)cc1OC | -1.13% |
| Cc1ccc(CNC(=O)CSc2nnc3c(n2)[nH]c2ccc(F)cc23)cc1 | -7.47% |
| O=C(CCC(=O)N1CCCC1)Nc1ccc([N+](=O)[O-])cc1 | -2.89% |
| CCOC(=O)C1CCN(C(=O)Nc2ccc(Cl)cc2)CC1 | 12.6% |
| COC(=O)c1cc(OCC(=O)NC2CCCc3ccccc32)cc(C(=O)OC)c1 (stereo not given) | 1.41% |
| Cc1ccc(S(=O)(=O)CCC(=O)OCc2ccccc2)cc1 | 0.648% |
| COc1cccc(OC)c1C(=O)NC(=S)NCc1ccco1 | 5.2% |
| Cc1nonc1NC(=O)CSc1nc2ccccc2cc1C#N | 29.2% |
| CCC1OC(c2ccc([N+](=O)[O-])cc2)=Nc2ccccc21 (stereo not given) | -5.5% |
| COC(=O)C(=Nc1ccccc1)/C(C(=O)C(=O)N(C)c1ccccc1)=C(\O)c1ccc(Cl)cc1 | 23.6% (active) |
| Cc1cccc(-n2c(C)cc(/C=N\NC(=O)c3cccs3)c2C)c1 | 56.1% (active) |
| Cc1ccc2cc(C)c(N3CCC(C)CC3)nc2c1 | 23.2% (active) |
| COC(=O)CSc1nc(C)c2ccc(OC)cc2n1 | 42.7% (active) |
| COc1ccc(C(=O)NC2CCN(C(=S)Nc3ccccc3)CC2)cc1 | -4.48% |
| Cc1ccc(Cl)c(OCC(=O)NN2CCN(C)CC2)c1 | -2.49% |
| CCCc1cc(-c2nc(-c3ccc(C)cc3)cs2)ccn1 | 39.7% (active) |

| Structure (SMILES) | max response |
| --- | --- |
| O=C(Nc1ccc(S(=O)(=O)Nc2nccs2)cc1)c1cccc(S(=O)(=O)N2CCOCC2)c1 | -1.31% |
| COc1ccc(NC(=O)CC2C(=O)NC3CCCCC3N2C(=O)c2ccc(F)cc2)cc1 (stereo not given) | -1.58% |
| Cc1cccc(NS(=O)(=O)c2ccc(-c3cnc(C4CC4)o3)cc2)c1 | -3% |
| COc1ccc(Nc2nc(N)nc(CSC(=S)N3CCC(C)CC3)n2)cc1 | 47.2% (active) |
| CCOC(=O)c1ccccc1NC(=O)CSc1nc2ccccc2c(=O)[nH]1 | -3.39% |
| CCCc1cc(=O)oc2c(C)c(OCC(=O)Nc3ccccn3)ccc12 | 32.5% (active) |
| CCCOc1ccc(NC(=O)CC2C(=O)N(C)C(=S)N2Cc2ccc3c(c2)OCO3)cc1 (stereo not given) | -2.42% |
| COCCCNC(=S)N1CCN(c2nc(-c3cccc(OC)c3)cs2)CC1 | 9.62% |
| O=C(COc1ccc(Cl)cc1Cl)NCCCNC(=O)c1cnccn1 | -1.68% |
| COc1ccc(-c2cc(=O)oc3cc(OCC(=O)N[C@@H](Cc4c[nH]c5ccccc45)C(=O)O)ccc23)cc1 | 0.573% |
| CCn1c(SCC(=O)NC2CC2)nnc1-c1ccncc1 | 5.06% |
| COc1cc(/C=C/C(=O)O)cc(S(=O)(=O)Nc2ccccc2SC)c1OC | -2.09% |
| O=C(NCc1ccccn1)[C@]1(C(F)(F)F)C[C@H](CCc2ccccc2)CCCO1 | -4.95% |
| CN(CC(=O)NCCN1CCOCC1)S(=O)(=O)c1ccc(F)cc1 | -1.49% |
| COc1cc2c(C(=O)N3CCN(C)CC3)c(CSc3ccccc3)n(C)c2cc1Br | -3.14% |
| Cc1nn(C)c(C)c1C(C)NC(=O)c1ccc(OC2CCN(Cc3ccccn3)CC2)cc1 (stereo not given) | -1.08% |
| Cc1ccccc1-c1nnc(SCC(=O)NCc2ccc3c(c2)OCO3)n1C | -2.35% |
| COC(=O)c1c(C)[nH]c(C)c1-c1ccc([N+](=O)[O-])cc1 | -6.3% |
| Cc1ccc(C(=O)Nc2ccc3c(c2)OCO3)cc1S(=O)(=O)N1CCCCC1 | 19.6% (active) |
| CCc1ccccc1NC(=O)NCCN1CCCCC1 | -2.65% |
| O=S(=O)(c1cc(Cl)ccc1Cl)N1CCN(Cc2ccco2)CC1 | -2.5% |
| COc1ccc(-c2nc3cnccn3c2NC(C)(C)CC(C)(C)C)cc1O | -1.64% |
| CCOc1cc(NC(=O)c2ccco2)c(OCC)cc1NC(=O)COc1ccccc1 | -3.22% |

From PubChem BioAssay AID2314 (National Center for Advancing Translational Sciences (NCATS), 2010)
